# Screens: PubChem BioAssay, National Center for Advancing Translational Sciences (NCATS)
# Sampled rows, rich in hits. Any-hit rate of the full collection: about 7.4%.
# NPC1 promoter act: NPC1 promoter activation; hit rate 2.4% among 320,000; AID 485313; Huh7 NPC1 promoter luciferase reporter, 24 h; Potency, µM (top dose mostly 9.22 µM), inactives show at the highest dose activation, usual class: activators; also: % of control where 0% means no effect; nearly all actives have a fitted effect of over 60% in size
#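 Luminescence from an NPC1 promoter-driven luciferase reporter in stably transfected Huh7 cells was measured after 24 h compound treatment at 37 °C, followed by 10 min ambient incubation with luciferase detection reagent.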
# ELG1 genotoxic: inducers of genotoxicity in HEK293T ELG1-luciferase cells | HEK293T ELG1-luciferase reporter, luminescence, 16 h | Potency, µM (top dose mostly 46 µM), without a hit: top-dose activity change, positive = activation, actives largely listed as activators | hit rate 1.3% among 330,000 | AID 504466; also: % of control where 0% means no effect; nearly all actives have a fitted effect of over 60% in size
#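 Cells (2,000/well) expressing the ELG1-luciferase fusion are dosed by pin tool and kept 16 hr at 37 °C, 5% CO2. Signal comes from ONE-Glo luciferase reagent after 30 min at room temperature.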
# FLuc counter: counter-screen for miR-21 project: firefly luciferase inhibitors or activators | P08659 | purified FLuc, Km substrates, luminescence inhibition | Potency, µM (series often up to 57.5 µM), for inactives: top-dose activity change, negative = inhibition, usual class: inhibitors | hit rate 6.9% among 360,000 | AID 588342;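 also: plate controls were vehicle for no effect and reference inhibitor for full effect; nearly all actives have a fitted effect of over 55% in size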
# Target sequence (P08659 whole entry, looked up): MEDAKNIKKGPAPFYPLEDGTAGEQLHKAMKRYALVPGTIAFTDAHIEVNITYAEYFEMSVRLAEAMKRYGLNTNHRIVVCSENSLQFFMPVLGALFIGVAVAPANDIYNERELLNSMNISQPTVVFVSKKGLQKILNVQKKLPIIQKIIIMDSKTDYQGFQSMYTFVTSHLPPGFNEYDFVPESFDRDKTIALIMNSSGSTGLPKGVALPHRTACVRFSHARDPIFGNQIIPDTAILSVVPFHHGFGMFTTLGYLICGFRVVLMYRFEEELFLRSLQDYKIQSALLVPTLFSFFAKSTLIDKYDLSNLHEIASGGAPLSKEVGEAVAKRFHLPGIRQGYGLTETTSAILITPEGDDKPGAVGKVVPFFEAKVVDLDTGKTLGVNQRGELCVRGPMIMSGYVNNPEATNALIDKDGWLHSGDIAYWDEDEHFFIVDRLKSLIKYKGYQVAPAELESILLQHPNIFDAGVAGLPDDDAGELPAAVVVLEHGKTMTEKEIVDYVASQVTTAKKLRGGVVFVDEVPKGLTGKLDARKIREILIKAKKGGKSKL
#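 Biochemical qHTS of compounds, final roughly 60 µM downward over six points, against 10 nM purified firefly luciferase using Km concentrations of substrates (10 uM D-luciferin, 10 uM ATP) in Tris acetate pH 7.5 buffer; luminescence output.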
# SMN2 splice enh: increases expression of the SMN2 splice variant; AID 1458; HEK293 SMN2-luciferase splicing reporter, luminescence, 30-36 h; Potency, µM (titrated, usually from 46.1 µM), without a hit: at the top dose activity change, positive = activation, hits mostly activators; hit rate 2.8% among 210,000; also: % of control where 0% means no effect; nearly all actives have a fitted effect of over 55% in size
#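 qHTS luciferase splicing reporter: luminescence rises when SMN2 exon 7 is included in transfected HEK293 cells. Compound exposure lasted 30-36 h at 37C, with 4.5 mM final sodium butyrate as control, followed by a ONE-Glo read.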
# Rab9 promoter act: activators of Rab9 promoter; AID 485297; hit rate 2.8% among 320,000; Potency, µM (top dose mostly 9.22 µM), for the others: at the top dose activation, negative = inhibition, hits mostly activators; Huh7 Rab9 promoter-luciferase reporter, luminescence, 24 h; also: % of control where 0% means no effect; nearly all actives have a fitted effect of over 60% in size
#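 Rab9 promoter-driven luciferase in stably transfected Huh7 cells; 1500 cells/well rested 2 h, exposed to compound in DMSO for 24 h at 37 °C, 5% CO2. Luminescence read 10 min after adding luciferase reagent at ambient temperature.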
# Active calls of the source: *; ? = inconclusive; · = not tested or not shown; ! = not confirmed by another sample; [ ] = dose if it differs, or a comment. Calls follow the shape of the dose curve; as a rule, active = well fitted curve in the direction sought with a large enough effect; inconclusive = small, poorly fitted or top-dose-only effect, or another doubt; inactive = no such curve, though single readings can be large; an effect the other way counts as inactive or inconclusive. Potency is read from the fitted curve at half-maximal effect.
SMILES,NPC1 promoter act,ELG1 genotoxic,FLuc counter,SMN2 splice enh,Rab9 promoter act
Clc1c(-c2ccccc2)nc2ccccn12,3.98µM*,?,12µM*,·,2.51µM*
COc1ccc(-c2csc(/C(C#N)=C\c3ccc(OC)c([N+](=O)[O-])c3)n2)cc1,-3.2%,-3.4%,1.7%,-13.3%,-4.7%
Nc1ccc(-c2nc3c(Cl)c(N)ccc3[nH]2)cc1,?,16.6%,12µM*,?,?
COc1ccc(S(=O)(=O)N2CCOCC2)cc1NC(=O)Cn1nnc2ccccc2c1=O,-3.4%,3.8%,-2.6%,8.2%,-4.2%
Cc1cc(C)cc(OCC(=O)Nc2ccc(S(=O)(=O)Nc3onc(C)c3C)cc2)c1,·,·,?,-1.4%,·
COc1ccc(NC(=O)NCCC2=CCCCC2)cc1,3.98µM*,?,?,12.6µM*,2.82µM*
C=CCC(C)(O)/C=C/c1ccccc1 (stereo not given),·,·,·,3.6%,·
Brc1ccc(C2Nc3cccc4cccc(c34)N2)s1,19.6%,-0.3%,?,14.3%[1.84 µM],?
COc1cc(/C=C2/C(=O)NN(c3ccc(Cl)c(Cl)c3)C2=O)cc([N+](=O)[O-])c1O,-2.7%,0.3%,?,·,-1.8%
CCc1nnc(NS(=O)(=O)c2ccc(NC(=O)/C=C/c3ccccc3Cl)cc2)s1,0.2%,0.2%,19µM*,9.3%,-15.1%
CCS(=O)(=O)Nc1cccc(-c2nc3cccnc3s2)c1,?,4.5%,19µM*,·,?
CC(=O)Nc1cccc(-c2nc3ccc(NC(C)=O)cc3[nH]2)c1,4.3%,0.7%,15.1µM*,-16.2%,-4.5%
Cc1c(C(=O)Nc2nc(-c3ccccn3)cs2)oc2ccccc12,15.9%,-0.9%,9.53µM*,·,6.8%
CCS(=O)(=O)Nc1ccc(-c2cn3c(C)csc3n2)cc1,·,·,19µM*,·,·
CCCc1cc(C(=O)Nc2ccc(CC)cc2)no1,3.16µM*,?,4.78µM*,·,1.58µM*
O=[N+]([O-])c1ccccc1/C=N\N1CCN(c2ccccc2)CC1,24.1%,7.0%,?,·,?
O=C(Nc1ccc(NC(=O)C2CC2)cc1)c1cccs1,3.55µM*,?,13.5µM*,·,1.26µM*
COc1ccc(/C=C(/C(=O)Nc2ccccc2C(=O)N2CCCC2)c2ccccc2)cc1,-0.8%,-10.5%,0.4%,-15.4%,-3.0%
O=C(CCC(=O)Nc1nnc(C2CCCCC2)s1)NCc1ccccc1,-4.2%,-1.0%,6.1%,·,-4.6%
Cc1ccccc1NS(=O)(=O)c1nnc(NC(=O)c2ccc(Cl)cc2)s1,-8.7%,-0.2%,2.39µM*!,·,-8.0%
COc1ccc(Br)cc1C(=O)Nc1ccc(O)cc1,6.6%,15.2%,?,28.2µM*,1.8%
Cc1ccc(-c2nnc(Cc3ccc(Cl)cc3)o2)cc1,23.4%,16.4µM*,16.9µM*,21.3%,28.4%
Cc1cccc(C)c1OCc1cc(C(=O)N2CCC(c3ccncc3)CC2)no1,5.7%,9.7%,13.5µM*,·,0.7%
NNC(=O)c1csc(-c2ccc(C(F)(F)F)cc2Cl)n1,-3.4%,-0.6%,-8.4%,·,-9.3%
O=C(Cc1ccc(Cl)cc1)NCCS(=O)(=O)N1CCN(c2ccccc2F)CC1,-10.3%,0.4%,1.6%,·,-5.3%
SMILES,NPC1 promoter act,ELG1 genotoxic,FLuc counter,SMN2 splice enh,Rab9 promoter act
CC(C)OC(=O)Cn1nnc2c(cnn2-c2ccccc2)c1=O,16.8%,13.6%,16.9µM*,26.0%,18.0%
O=C(N/N=C/c1ccccn1)c1ccc(Br)cc1,?,?,10.7µM*,9.3%,?
N#Cc1nc(-c2ccc(OCc3ccccc3)cc2)oc1NCc1cccnc1,0.2%,-16.4%,?,-27.4%,1.2%
CCC(=O)Nc1cccc(-c2nc3ccccc3c(=O)o2)c1,-4.0%,-3.0%,?,-9.9%,5.1%
Cc1ccc(/C=N/NC(=O)c2csc(C)c2)o1,22.6%,8.0%,15.1µM*,11.3%,10.4%
O=C(N/N=C/c1c[nH]c2ccccc12)c1ccc(O)c(O)c1,-2.2%,-0.4%,2.39µM*,·,8.8%
CCOC(=O)c1sc(=NC(=O)c2ccccc2Br)n(C)c1C,?,?,2.13µM*,·,?
Cc1cccc(-n2ncc3c(NCc4ccccn4)ncnc32)c1,19.4%,19.1%,?,10.8%,?
Cc1cnc(C(=O)OCC(=O)NCc2ccccc2)cn1,-1.0%,-1.5%,4.5%,-2.9%,17.2%
CCN(CC)c1ccc2nc3ccccc3[n+](CC)c2c1,-44.8%,-34.7%,15.1µM*,·,-47.9%
Cc1ccccc1N1C(=O)c2cc(S(N)(=O)=O)c(Cl)cc2NC1C (stereo not given),-5.4%[46.1 µM],-20.2%,1.2%,-3.4%,-7.1%[46.1 µM]
CCN(C(=O)COC(=O)c1cn(-c2ccccc2)nc1-c1ccccc1)C1CCS(=O)(=O)C1 (stereo not given),-3.4%,4.8%,23.9µM*,10.5%,-0.8%
C/C=C/C=C/C(=O)Nc1nccs1,3.8%,10.8%,?,-6.3%[1.84 µM],?
CN(C(=O)c1cc(-c2ccccc2O)on1)c1ccccc1,·,·,?,-5.2%,·
Clc1ccc2oc(SCc3cccnc3)nc2c1,17.1%,3.3%,?,·,15.7%
CCOC(=O)C1CCN(S(=O)(=O)c2ccc3c(c2)CCN3C(=O)C2CCC2)CC1,-0.2%,-7.0%,3.1%,·,-3.7%
O=C(O)/C=C/C(=O)Nc1ccc(C2(c3ccc(NC(=O)/C=C/C(=O)O)cc3)c3ccccc3-c3ccccc32)cc1,1.2%,-1.5%,-12.8%,·,1.1%
Cc1ccc2c(c1C)NC(C)CC2C (stereo not given),-2.5%,-7.5%,0.6%,15.7%,0.9%
Cc1ccc(/C=N/NC(=O)c2ccccn2)o1,?,?,23.9µM*,?,?
C/C(=N\Nc1nncc2ccccc12)c1ccc(O)cc1,1.26µM*,28.4%,0.953µM*,·,0.708µM*
CCSc1nc(-c2cccnc2)ccc1C#N,-3.5%,-1.6%,4.0%,6.6%,-3.1%
COc1cc(OC)cc(C(=O)NNC(=O)CCNS(=O)(=O)c2ccc(Br)cc2)c1,·,-1.1%,·,·,·
Cc1ccc(Cl)cc1NC(=O)CSc1nc2ccccc2c2nc(-c3ccccc3)nn12,·,·,-4.6%,·,·
CCOc1ccccc1CNC(=O)CN1C(=O)CCCc2ccccc21,·,·,-2.2%,·,·
O=C(O)c1cccc(NC(=S)NC(=O)c2ccc(-c3ccccc3)cc2)c1,0.355µM*,?,1.07µM*,3.16µM*,?
O=C1C2=C(C(=O)c3ccccc31)C1O[C@](CCCCN3C(=O)c4ccccc4C3=O)(Cc3c1ccc1ccccc31)O2,-3.6%[1.84 µM],·,-5.5%[11.5 µM],·,0.4%[1.84 µM]
Cc1cc(Cl)ccc1OCCCC(=O)N1CCCCC1,?,?,21.3µM*,5.5%,?
COc1ccc2c(c1)C(=O)CC(c1ccc(OC)c(OC)c1)O2 (stereo not given),-4.3%,-3.1%,4.0%,·,-0.3%
COC(=O)c1cccnc1-n1c(=O)c2cccnc2n(CC(=O)Nc2cccc(C)c2)c1=O,·,·,-0.7%,6.5%,·
